For 31 compounds, potency estimated from few doses results are on record in publication PMC11062922 (Nature Chemical Biology, 2023).

Holding throughout (design): species or system human, MV4-11 + K-562 + COLO205 + SK-N-BE2 + OVCAR-8
One experiment has as its system TNIK. The settings on record: read-out: apparent Kd, compound concentrations: 100 nM and 1000 nM (sheet 'Samples'), n = 1.
Another experiment has as its system IRAK3. Conditions: read-out: apparent Kd, compound concentrations: 100 nM and 1000 nM (sheet 'Samples'), n = 1.
The subject of a further experiment is PIK3CA. Conditions: read-out: apparent Kd, compound concentrations: 100 nM and 1000 nM (sheet 'Samples'), n = 1.
A further experiment relates to TEC. Conditions: read-out: apparent Kd, n = 1.
In another experiment the test system is MTOR. Conditions: read-out: apparent Kd, n = 1.
The subject of the next experiment is PIK3CG. Conditions: read-out: apparent Kd, compound concentrations: 100 nM and 1000 nM (sheet 'Samples'), n = 1.
The test system of the next experiment is TESK1. The settings on record: read-out: apparent Kd, compound concentrations: 100 nM and 1000 nM (sheet 'Samples'), n = 1.
The next experiment concerns PRKAG1. Conditions: read-out: apparent Kd, n = 1.
The next experiment concerns PTK2B. The settings on record: read-out: apparent Kd, n = 1.
The next experiment has as its system PTK2. The settings on record: read-out: apparent Kd, n = 1.
In the next experiment the test system is STK16. Conditions: read-out: apparent Kd, compound concentrations: 100 nM and 1000 nM (sheet 'Samples'), n = 1.
A further experiment deals with PYGL. Conditions: read-out: apparent Kd, compound concentrations: 100 nM and 1000 nM (sheet 'Samples'), n = 1.
Another experiment has as its system MAPK8. The settings on record: read-out: apparent Kd; compound concentrations:100 nM and 1000 nM (sheet 'Samples'); n = 1.
A further experiment deals with ADRBK1. The settings on record: read-out: apparent Kd; compound concentrations:100 nM and 1000 nM (sheet 'Samples'); n = 1.
The next experiment has as its system STK3. The settings on record: read-out: apparent Kd, n = 1.
The next experiment relates to CDK2. Conditions: read-out: apparent Kd, compound concentrations: 100 nM and 1000 nM (sheet 'Samples'), n = 1.
For a further experiment, the system named is CDK5. The settings on record: read-out: apparent Kd, n = 1.
The subject of the next experiment is LIMK2. Conditions: read-out: apparent Kd; compound concentrations: 100 nM and 1000 nM (sheet 'Samples'), CATDS: 3.5211660098846E-2; n = 1.
The subject of the next experiment is ADCK1. The settings on record: read-out: apparent Kd, n = 1.
The test system of the next experiment is CDK1. Conditions: read-out: apparent Kd; compound concentrations:100 nM and 1000 nM (sheet 'Samples'); n = 1.
Setting [1] is: compound concentrations:100 nM and 1000 nM (sheet 'Samples').

The structures appear in SMILES notation. Read-outs that look alike come from different tables or passages of the source.

Consider `Cl.Oc1cccc(Nc2ccnc3cc(-c4ccncc4)ccc23)c1` [GW494601A], for which the potency estimated from few doses in the experiment on TNIK (CATDS: 2.0441514499226199E-2) was 1280 nM. Regarding `NC(=O)c1cccc(Nc2nccc(Nc3cccc4[nH]ncc34)n2)c1` [GW782612X], the potency estimated from few doses in the experiment on IRAK3 (CATDS: 4.1377048408479999E-2) is 891 nM. In the case of `O=C1N=C(NCc2ccccc2Cl)S/C1=C\c1ccc2ncccc2c1` [RO4506917-000], in the experiment on PIK3CA (CATDS: 0.16964202934765399), the potency estimated from few doses is 283 nM. `Cc1cccc(Nc2nc(NCCN)ncc2C(N)=O)c1` [GSK1292139B]: in the experiment with TNIK (CATDS: 7.7542557386304695E-2), the potency estimated from few doses was 1140 nM. As for `Cc1ccc(O)cc1Nc1ccnc2cc(-c3ccc(CN4CCCCC4)o3)ccc12` [GW557777X], the potency estimated from few doses with TEC (compound concentrations: 100 nM and 1000 nM (sheet 'Samples'), CATDS: 1.34758228974899E-2) is 1040 nM. In the case of `CS(=O)(=O)CCNCc1ccc(-c2ccc3ncnc(Nc4ccc(OCc5cccc(F)c5)c(C(F)(F)F)c4)c3c2)o1` [GW576484X], the potency estimated from few doses in the experiment with MTOR (compound concentrations: 100 nM and 1000 nM (sheet 'Samples'), CATDS: 9.7740197678702595E-2) is 599 nM. For the compound `NC1=NC(=O)/C(=C/c2ccc3ncccc3c2)S1` [RO4569139-000], in the experiment with PIK3CG (CATDS: 0.108121816897262), the potency estimated from few doses was 432 nM. Take `COc1cc(Nc2ccnc3cc(-c4ccncc4)ccc23)cc(OC)c1OC.Cl` [GW494610A]: the results for the potency estimated from few doses in the experiment with TESK1 (CATDS: 2.92896642952412E-2) and in the experiment with TNIK (CATDS: 2.73925679017063E-2) were 549 nM and 689 nM, respectively. As to `COc1cc(Nc2nccc(N3CCC(NC(=O)C4COc5ccccc5O4)C3)n2)cc(OC)c1OC` (centres unmarked) [GSK1379761A], the potency estimated from few doses with IRAK3 (CATDS: 0.29618099534974801) was 900 nM. Consider `O=C1N=C(NCc2cccs2)SC1Cc1ccc2ncccc2c1` (centres unmarked) [RO4629078-000], for which the potency estimated from few doses in the experiment on MTOR (compound concentrations: 100 nM and 1000 nM (sheet 'Samples'), CATDS: 1.0012071697909601E-2) was 667 nM; in the experiment with PRKAG1 (compound concentrations: 100 nM and 1000 nM (sheet 'Samples'), CATDS: 1.42415287056141E-2) it was 314 nM; with PTK2B (compound concentrations: 100 nM and 1000 nM (sheet 'Samples'), CATDS: 1.78994015869859E-2), 211 nM; with PTK2 (compound concentrations: 100 nM and 1000 nM (sheet 'Samples'), CATDS: 1.61758600761754E-2) it was 250 nM; in the experiment on TEC (compound concentrations: 100 nM and 1000 nM (sheet 'Samples'), CATDS: 8.6375652210939294E-3), 1000 nM. For the compound `O=C1N=C(NCCc2ccccc2F)S/C1=C\c1ccc2ncccc2c1` [RO4498483-000], in the experiment with PIK3CA (CATDS: 0.16167463298299301), the potency estimated from few doses was 268 nM. Take `O=C1N=C(NCCc2cccc(Cl)c2)S/C1=C\c1ccc2ncccc2c1` [RO4509201-000]: the potency estimated from few doses in the experiment with PIK3CA (CATDS: 0.11246138422507899) was 274 nM; in the experiment with PIK3CG (CATDS: 5.9148900132827802E-2), 1370 nM. As to `O=C1N=C(NCCc2ccccn2)S/C1=C\c1ccc2ncccc2c1` [RO4508346-000], the potency estimated from few doses in the experiment with STK16 (CATDS: 6.4775104376565806E-2) is 2150 nM. Take `Cl.Cl.Cl.c1ccc(Oc2ccc(Nc3ccnc4cc(-c5ccc(CN6CCNCC6)o5)ccc34)cc2)nc1.c1ccc(Oc2ccc(Nc3ccnc4cc(-c5ccc(CN6CCNCC6)o5)ccc34)cc2)nc1` [GW567142A]: the potency estimated from few doses is 2080 nM with PYGL (CATDS: 1.6934358184527699E-2); 1300 nM with TEC (compound concentrations: 100 nM and 1000 nM (sheet 'Samples'), CATDS: 1.92615538801734E-2); 2060 nM with TNIK (CATDS: 1.6971599300490501E-2). In the case of `Cc1cccc(-c2cc(-c3c[nH]nc3-c3ccccn3)ccn2)c1` [GW679395X], the potency estimated from few doses in the experiment on MAPK8 is 1610 nM; with MTOR (setting [1]), 501 nM; in the experiment on TEC (setting [1]), 1320 nM. With `CS(=O)(=O)Cc1ccc(Nc2nccc(-c3c(-c4cccc(NC(=O)C5CCCCC5)c4)nn4ncccc34)n2)cc1` [GSK350559A], the potency estimated from few doses is 1690 nM in the experiment on ADRBK1 and 1920 nM in the experiment on STK3 (setting [1]). On to `CNC1=NC(=O)/C(=C/c2ccc3ncccc3c2)S1` [RO4595949-000], for which the potency estimated from few doses in the experiment on PIK3CG (CATDS: 8.0370856047911096E-2) was 401 nM.

As to `CN1C(=O)c2ccccc2N(C)c2nc(Nc3cnn(C4CCNCC4)c3)ncc21` [XMD-17-51], the potency estimated from few doses with PIK3CG (CATDS: 5.0205811396743898E-2) is 50.7 nM; in the experiment on PRKAG1 (compound concentrations: 100 nM and 1000 nM (sheet 'Samples'), CATDS: 1.89897373320012E-2), 530 nM; with STK16 (CATDS: 1.46632885257346E-2), 1360 nM.

For the compound `COc1ccc(Nc2nccc(N3CCC(NC(=O)Nc4ccc5c(c4)OCO5)C3)n2)cc1` (centres unmarked) [GSK1379745A], the potency estimated from few doses is 1670 nM with PYGL (CATDS: 3.8130802338003297E-2) and 510 nM in the experiment on TESK1 (CATDS: 7.4775560770701202E-2). In the case of `CC(C)c1nc(-c2cccc(NS(=O)(=O)c3ccccc3)c2)c(-c2ccnc(Nc3ccc4c(c3)CN(C)CC4)n2)s1` [GSK1649598A], the potency estimated from few doses in the experiment on CDK2 (CATDS: 1.6681675288379799E-2) was 614 nM; in the experiment on CDK5 (compound concentrations: 100 nM and 1000 nM (sheet 'Samples'), CATDS: 2.0487115884267999E-2), 353 nM; with LIMK2 it was 116 nM; with TESK1 (CATDS: 9.9245429656874704E-2) it was 24.2 nM; with TNIK (CATDS: 1.2157872123198099E-2), 2170 nM.

Regarding `COc1cc(Nc2nccc(N3CCC(NC(=O)c4cccc(C#N)c4)C3)n2)cc(OC)c1OC` (centres unmarked) [GSK1379751A], the potency estimated from few doses with IRAK3 (CATDS: 0.26615341135904602) is 510 nM. Turning to `COc1cccc(-n2ncc3c(N/N=C/c4ccc(C(=O)NCCN(C)C)cc4)ncnc32)c1.Cl` [GW784307A], the potency estimated from few doses was 900 nM in the experiment with ADCK1 (compound concentrations: 100 nM and 1000 nM (sheet 'Samples'), CATDS: 3.1344375728913298E-2); 1410 nM with IRAK3 (CATDS: 2.7757665118228601E-2). Take `CNc1nccc(-c2c(-c3ccc(F)cc3)ncn2C2CCN(C)CC2)n1` [SB-222903]: in the experiment with MTOR (setting [1]), the potency estimated from few doses was 295 nM. `Cl.Cn1c(=O)c(Cc2ccc(F)cc2F)cc2cnc(NC3CCOCC3)nc21` [RO3308757-001]: the potency estimated from few doses in the experiment on PTK2B (setting [1]) is 456 nM; in the experiment with PTK2 (setting [1]) it was 474 nM. Take `Fc1ccc(-c2c(-c3ccncc3)[nH]c3nccnc23)cc1` [RO1155697-000]: the potency estimated from few doses in the experiment with MAPK8 was 1790 nM. Turning to `Cn1cc(-c2cnc(N)c3c(-c4ccc5c(c4)CCN5C(=O)Cc4ccccc4)csc23)cn1` [GSK2593074A], the potency estimated from few doses with STK3 (setting [1]) was 1890 nM. Turning to `Cc1cc(O)cc(C)c1/C=C/c1cncc(-c2nn[nH]n2)c1.Cl` [GW441806A], the results for the potency estimated from few doses with PIK3CA (CATDS: 8.3670028423682499E-2) and with TESK1 (CATDS: 4.6291633424982298E-2) were 256 nM and 1290 nM, respectively. For the compound `CN1CCc2ccc(Nc3nccc(-c4c(-c5cccc(NC(=O)c6c(F)cccc6F)c5)nc5ccccn45)n3)cc2C1.Cl` [GSK1010829B], in the experiment on STK3 (compound concentrations: 100 nM and 1000 nM (sheet 'Samples'), CATDS: 3.0039466965453999E-2), the potency estimated from few doses was 2170 nM. For `N#Cc1cccc(Nc2nccc(-c3cnn4ncccc34)n2)c1` [GW778894X], the potency estimated from few doses was 2050 nM in the experiment on ADCK1 (setting [1]); 1240 nM in the experiment on CDK1; 194 nM in the experiment on CDK2 (CATDS: 2.8219089282239498E-2); 669 nM with CDK5 (setting [1]); 1330 nM with MAPK8.

As for `CN(C)Cc1ccc(-c2ccc3c(Nc4ccc(Oc5ccccn5)cc4)ccnc3c2)o1` [GW567148X], the potency estimated from few doses is 830 nM in the experiment on PTK2B (compound concentrations: 100 nM and 1000 nM (sheet 'Samples'), CATDS: 2.12691468378991E-2); 850 nM in the experiment on PTK2 (compound concentrations: 100 nM and 1000 nM (sheet 'Samples'), CATDS: 2.1089063317390098E-2). Turning to `COc1cc2ncn(-c3cc(OCCCc4ccccc4)c(C(N)=O)s3)c2cc1OC` [GSK205189A], the potency estimated from few doses in the experiment with PRKAG1 (setting [1]) was 1310 nM; in the experiment on PTK2B (setting [1]) it was 642 nM; in the experiment on PTK2 (setting [1]), 678 nM.
